Data as given in PubChem BioAssay AID449762 (Southern Research Specialized Biocontainment Screening …, 2010).
The campaign covered roughly 330,000 compounds. About 1,900 (0.58%) were called active. Not shown: some 4% with an inconclusive outcome. Only a sample is shown. Results with a measured potency or affinity are listed apart. Unmarked numbers belong to inactive results. Rule as the data show it: inconclusive = inhibition above about 70% without an active follow-up result; inactive = below that.

Assay: M. tuberculosis growth inhibition, HTS (AID 449762);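 also: bacterial growth assessed after seven days of incubation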
Conditions: M. tuberculosis H37Rv growth inhibition, 7H9 media; at 25 µM; stronger effect = higher value

In order of falling inhibition:
1. COC(=O)c1ccc(-c2noc(CN(Cc3ccncc3)CC3CCCO3)n2)cc1 (centres undefined)  41.2%
2. CCc1nnc(N/N=C/c2ccccc2F)n1N  31.3%
3. CCN(CCn1cccn1)Cc1nc(-c2ccc(C(=O)OC)cc2)no1  24%
4. CCOC(=O)c1ccc(Oc2nc(N(C)C)nc(N(C)C)n2)cc1  17%
5. C=CCNCc1ccccc1[N+](=O)[O-]  15%
6. O=C(N/N=C/c1c(O)n(Cc2ccccc2)c(=O)[nH]c1=O)c1ccccc1O  14.7%
7. O=C1CC(=O)N(c2ccccc2)c2ccccc21  8.88%
8. CCOc1ccc(OCCC(=O)OCC(=O)Nc2ccc(N3CCOCC3)cc2)cc1  8.74%
9. COc1cccc2c1-c1c(O)cccc1C2=O  6.4%
10. O=C(CSc1c(Cl)cccc1Cl)N1CCC(c2nc3ccccc3s2)CC1  6.33%
11. COC(=O)c1cc(C#N)c(=O)[nH]c1C  4.68%
12. CCOC(=O)c1ccc(Oc2nc(OC)nc(N(C)C)n2)cc1  4.44%
13. Fc1ccccc1Oc1nc(-c2ccncc2)nc2ccccc12  4.31%
14. O=C1CCCCC(=O)N(c2ccccc2)c2ccccc21  4.12%
15. O=C(CSc1ccc(F)cc1)N1CCC(c2nc3ccccc3s2)CC1  3.87%
16. CCCCNC(=O)CSc1nc2c(sc(=S)n2-c2cc(Cl)ccc2OC)c(=O)[nH]1  2.82%
17. CCc1nnc(N/N=C/c2cc(Br)c(O)cc2O)n1N  0.32%
18. O=S(=O)(c1cccs1)n1cccn1  0.03%
19. O=C(CSc1nnnn1C1CCCC1)N1CCOCC1  -0.48%
20. Cc1ccc2c(c1)N(C(=O)CCC(=O)N1CCOCC1)CCO2  -0.82%
21. COc1cccc(CNC(=O)c2nnn(CC(=O)Nc3ccc4c(c3)OCO4)c2N)c1  -1.11%
22. O=S(=O)(Nc1ccccn1)c1cccs1  -1.52%
23. COC(=O)c1ccsc1NC(=O)CCS(=O)(=O)c1ccc(Cl)cc1  -2.4%
24. CC(=O)Nc1nc2ccccc2[nH]1  -2.83%
25. CN1CCC(OC(=O)COc2ccccc2)CC1  -3.85%
26. O=C(Nc1nc2ccccc2[nH]1)C1CC1  -4.47%
27. CCCCN(C(=O)c1c(CC)noc1C)c1c(N)n(CCCC)c(=O)[nH]c1=O  -5.14%
28. COc1ccc(NC(=O)CCN2CCN(S(=O)(=O)c3cc(Cl)ccc3Cl)CC2)cc1  -9.19%
29. Cc1c(C#N)c2ncnc(-c3ccccc3)c2n1-c1ccccc1  -23.1%
